aSyn 5UTR act = Activators working through SNCA 5'UTR binding (MLPCN); activity score, % (tested at 7.5 µM), hits read low; alpha-synuclein 5'UTR reporter, activators screen; AID 1814; 7.1% of 300,000 active; in the data active = activity score below about -60%
Of the large screens only hits and unclear results are named; the others gave an inactive call. These entries were drawn from the full list.

Cc1sc(NC(=O)CCCC(=O)O)c(C(N)=O)c1-c1ccccc1	none
O=C(Nc1ccc(N2CCN(C(=O)c3cccs3)CC2)cc1)c1ccc([N+](=O)[O-])o1	none
CCc1ccc2nc(NC(=O)c3cc(C)on3)sc2c1	aSyn 5UTR act -66.1
O=[N+]([O-])c1ccc(N/N=C/c2cccs2)nc1	aSyn 5UTR act -187
Cc1nc(NC(=O)c2cc3ccccc3o2)ccc1Br	aSyn 5UTR act -160
O=C(NCCc1ccccc1)C(=O)NC1CCCCC1	aSyn 5UTR act -105
O=C(Nc1nc2ccc(F)cc2s1)C1CCN(S(=O)(=O)c2cc([N+](=O)[O-])ccc2Cl)CC1	aSyn 5UTR act -197.2
COCCCNC(=S)NNC(=O)C1CC1c1ccc(C(C)(C)C)cc1 (stereo not drawn)	aSyn 5UTR act -100
O=C(N=C1SCC(=O)N1c1ccccc1Cl)c1ccccc1	aSyn 5UTR act -210
S=C(NCCc1ccccc1)N1CCc2ccccc2C1	aSyn 5UTR act -101
CC(=O)c1ccc(N(C(=O)Cn2nnc3ccccc32)C(C(=O)NCc2ccccc2)c2ccccn2)cc1 (stereo not drawn)	aSyn 5UTR act -106
CCCN1C(=O)S/C(=C\c2ccc(N3CCOCC3)o2)C1=O	aSyn 5UTR act -94
Clc1ccc2c(c1)C1OCCC1C(c1ccco1)N2 (stereo not drawn)	aSyn 5UTR act -125.2
COc1ccc(-c2noc(CSc3nnc(CCc4ccccc4)n3-c3ccccc3)n2)cc1OC	none
CCOC(=O)c1ccc(NC(=O)C2CC3CCC2C3)cc1 (stereo not drawn)	aSyn 5UTR act -128.2
COc1cc(C(=S)N2CCCC2)ccc1OCc1ccccc1	aSyn 5UTR act -67
O=C(CSCc1cccc(Br)c1)N1CCOCC1	aSyn 5UTR act -67
NC(=O)c1ccsc1NC(=O)c1cccs1	aSyn 5UTR act -164
CC(C)OC(=O)Nc1ccc2c(c1)N(C(=O)N1CCN(C)CC1)c1ccccc1CC2	aSyn 5UTR act -62.2
O=c1/c(=C\c2cccnc2)sc2nc3ccccc3n12	aSyn 5UTR act -107.3
O=C(CSc1nc(-c2ccccc2)ns1)N1CCOCC1	aSyn 5UTR act -110
CC(/C=N/NC(=O)c1cccnc1)=C\c1ccco1	aSyn 5UTR act -102.9
COc1ccccc1-c1cc(C(=O)NC(C)C)no1	aSyn 5UTR act -265
COc1ccc2o/c(=N/NC(=O)c3cccs3)c(C(N)=O)cc2c1	aSyn 5UTR act -156.8
CC(C)NC(=O)c1nc2ccccc2s1	aSyn 5UTR act -84
CCn1c(C)c(C)c2cc(C(=O)NC3CCCCCC3)ccc21	aSyn 5UTR act -86.7
Cc1csc(NC(=O)c2ccc(S(C)(=O)=O)cc2)n1	aSyn 5UTR act -91
CC(=O)Nc1ccc(OS(=O)(=O)c2ccc([N+](=O)[O-])cc2)cc1	aSyn 5UTR act -115.0
CCOC(=O)c1cnc2cc3c(cn2c1=O)CCCC3	aSyn 5UTR act -132
Cc1ccc(OCCNC(=O)c2ccc3c(c2)OCO3)cc1	aSyn 5UTR act -62
O=C(COc1ccccc1Cl)c1ccc2c(c1)CCCC2	aSyn 5UTR act -201
COC(=O)c1cccc(NC(=O)Nc2ccccc2OC)c1	aSyn 5UTR act -64.5
CCCOc1ccc(N2C(=O)CC(SCCN)C2=O)cc1 (stereo not drawn)	aSyn 5UTR act -71
N/C(=N\OC(=O)N1CCOCC1)c1ccccc1	aSyn 5UTR act -64
CCOc1ccc2nc(NS(=O)(=O)Cc3ccccc3)sc2c1	aSyn 5UTR act -66
CN=C1S/C(=C\c2ccc(N3CCOCC3)c(F)c2)C(=O)N1C	aSyn 5UTR act -75.7
Cc1cc(NS(=O)(=O)c2ccc(NC(=O)Nc3ccc4c(c3)OCO4)cc2)no1	aSyn 5UTR act -71
CCOC(=O)c1[nH]c2ccccc2c1NC(=S)Nc1ccccc1	aSyn 5UTR act -69.5
O=C(c1ccc(-c2ccccc2Cl)o1)N1CCN(S(=O)(=O)c2cccs2)CC1	aSyn 5UTR act -114
Cc1ccc(C(=O)NCCc2csc(-c3cccnc3)n2)cc1	aSyn 5UTR act -77
CC(=O)N1CCN(c2ccc(NC(=O)c3cccc(Cl)c3)cc2)CC1	aSyn 5UTR act -122
O=C(CSc1nnc(-c2ccc(O)cc2)o1)Nc1ccc2c(c1)OCCO2	aSyn 5UTR act -83
CCOc1ccc(N)c(SSc2cc(OCC)ccc2N)c1	aSyn 5UTR act -121.3
Cc1ccc(Nc2nc(N)nc(-c3oc4ccccc4c3C)n2)cc1	none
O=C(Nc1ccc2c(c1)OCO2)c1ccc(Cl)s1	aSyn 5UTR act -194
O=C(/C=C/c1ccc(N2CCC(c3ccccc3)=N2)cc1)c1ccccc1	aSyn 5UTR act -67
c1ccc(CSc2cc3ccccc3[nH]2)cc1	aSyn 5UTR act -132.3
O=C(Nc1ccc(N2CCCC2)c(Cl)c1)c1cccs1	aSyn 5UTR act -114
COc1ccc(N=Cc2nc(-c3ccccc3)oc2OC(=O)c2ccccc2)cc1	aSyn 5UTR act -92
CCOc1ccccc1NC(=O)Cn1nnc(C(=O)NCc2ccco2)c1N	none
Cc1cccc(/C=C/C(=O)c2ccc(NC3=NCCCS3)cc2)c1	aSyn 5UTR act -219.5
CSc1nsc(N/N=C/c2ccccc2)c1C#N	aSyn 5UTR act -150
O=C(Cn1cnc2ccccc21)c1ccc(Cl)cc1	aSyn 5UTR act -70.9
COc1ccc(CNc2nc3ccccc3n2C)c(O)c1	aSyn 5UTR act -133
CCOc1ccc(NC(=O)COc2ccccc2)c([N+](=O)[O-])c1	aSyn 5UTR act -218
COc1ccc(/C=N\NC(=O)c2c(C)nc3ccc(Br)cn23)cc1	none
O=c1c2ccc(Cl)cc2nc(-c2cccc(C(F)(F)F)c2)n1O	none
COC(=O)c1sc(NC(=O)COc2ccccc2)nc1C	aSyn 5UTR act -142
O=C(CC1CCCC1)Nc1ccc(Br)cc1	aSyn 5UTR act -138
O=C(N/N=C/c1cc([N+](=O)[O-])ccc1O)c1cc(-c2ccccc2)nc2ccccc12	none
CC(=O)N1c2ccc(S(=O)(=O)N3CCC(C(=O)NCc4ccccc4Cl)CC3)cc2CC1C (stereo not drawn)	aSyn 5UTR act -181.5
COc1ccc2nc3cc(Cl)ccc3c(Nc3cc(CN4CCCC4)c(O)c(CN4CCCC4)c3)c2n1	none
CCC1CCc2sc(C(=O)NCc3ccccn3)cc2C1 (stereo not drawn)	aSyn 5UTR act -92
O=C(Nc1ncccc1O)c1ccc2c(c1)OCO2	aSyn 5UTR act -207
CN(Cc1ccccc1)C(=O)c1ccc([N+](=O)[O-])o1	aSyn 5UTR act -84
COc1cc(C=O)ccc1OCCOc1ccccc1[N+](=O)[O-]	aSyn 5UTR act -103
O=C(Oc1ccccc1N1C(=O)C2CCCCC2C1=O)c1ccccc1F (stereo not drawn)	aSyn 5UTR act -64
CCOCc1nnc(NC(=O)c2ccc(OC)cc2)s1	aSyn 5UTR act -73
COc1cc2ccccc2cc1C(=O)Nc1ccc(C)cn1	aSyn 5UTR act -87
COc1cc(/C=N/Nc2ccc3ccccc3c2)ccc1OC(=O)c1ccco1	aSyn 5UTR act -76.2
CC(=O)Nc1cccc(Oc2nc(-c3ccccn3)nc3ccccc23)c1	aSyn 5UTR act -129
COc1ccc2cc3cc(C(=O)N4CCCC(C)C4)oc3nc2c1 (stereo not drawn)	aSyn 5UTR act -64.4
Cc1cc(/C=C2/NC(=O)N(c3ccccc3)C2=O)c(C)n1-c1cccnc1	aSyn 5UTR act -149
COc1ccc(-c2csc(NC3=NCCCCC3)n2)cc1	aSyn 5UTR act -90.9
O=C(Nc1ccc(Cl)cc1)c1csc(Cc2ccccc2)n1	aSyn 5UTR act -72
Cc1ccc2nc(-c3ccc(NC(=O)C(C)Sc4nncs4)cc3)sc2c1 (stereo not drawn)	none
Cc1ccc2nc(-c3ccc(NC(=O)CN4C(=O)c5ccccc5C4=O)cc3)sc2c1	aSyn 5UTR act -199.9
N#Cc1c(NC(NC(=O)c2ccco2)C(=O)c2ccccc2)sc2c1CCCC2 (stereo not drawn)	aSyn 5UTR act -77
Cc1cccc(-n2ncc3c(NCc4cccs4)ncnc32)c1	aSyn 5UTR act -112
C/C(N)=C(/C#N)C(=O)CSc1nnc(Nc2cccc(C)c2C)s1	aSyn 5UTR act -117
CCN(CC)CCN1C(=O)C(=O)/C(=C(/O)c2ccc(OC(C)C)cc2)C1c1cccs1 (stereo not drawn)	aSyn 5UTR act -122

From PubChem BioAssay
